Assay [1] has as its system Plasmodium falciparum Sir2 (PF13_0152, Sir2A). In words: Plasmodium falciparum Sir2A binding compounds – biochemical, small-molecule microarray, 635 nm fluorescence, primary screen (AID 1098).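 Further: score merges spot fluorescence intensity with its signal-to-noise ratio.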 Particulars: fluorescence 635 nm, higher = more signal.
Assay [2] can be described thus: probe aDKK1 binding to arrayed compounds – biochemical, biotinylated probe, 635/667 nm fluorescence, primary screen (AID 1099).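 Further: score merges 667nm spot fluorescence with signal to noise across triplicate slides; reference of the scale not given here.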 The settings on record: small-molecule microarray, higher = more signal.
Assay [3] in a line: probe aCHRDL2 binding to arrayed compounds – biochemical, biotinylated probe, 635/667 nm fluorescence, primary screen (AID 1100). Particulars: small-molecule microarray, higher = more signal.
Assay [4] in a line: change in splice reporter luminescence, either direction, cell-based, HEK293, spliceosome inhibition project, primary screen (AID 1101).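 Further: HEK293 cells carrying a splicing-competent luciferase reporter gene; test concentration not given here.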 The settings on record: HEK293 splicing luciferase reporter, 24 h, higher = more signal, called active from +8 up or from −8 down.
Assay [5] addresses Fibroblast growth factor 10 (Homo sapiens) (UniProt O15520). As to the kind of experiment: compounds binding fibroblast growth factor 10 – biochemical, small-molecule microarray, 635 nm fluorescence, primary screen (AID 1102). The settings on record: FGF10 binding, fluorescence 635 nm, higher = more signal.
For assay [6], the system named is glycogen synthase kinase-3 (GSK3A per assay name; protocol says GSK3B). In words: compounds binding glycogen synthase kinase-3 – biochemical, small-molecule microarray, 635 nm fluorescence, GSK3A, primary screen (AID 1103). Further: the record names both GSK3A and GSK3B. Particulars: fluorescence 635 nm, higher = more signal.
The target of assay [7] is Epidermal growth factor receptor (Homo sapiens) (UniProt P00533). As to the kind of experiment: compounds binding epidermal growth factor receptor – biochemical, small-molecule microarray, 635 nm fluorescence, primary screen (AID 1104).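 Further: score merges 667 nm emission intensity with spot signal to noise over triplicate slides.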 The settings on record: EGFR binding, higher = more signal.
Chain of Epidermal growth factor receptor (Homo sapiens) (P00533 whole entry, looked up): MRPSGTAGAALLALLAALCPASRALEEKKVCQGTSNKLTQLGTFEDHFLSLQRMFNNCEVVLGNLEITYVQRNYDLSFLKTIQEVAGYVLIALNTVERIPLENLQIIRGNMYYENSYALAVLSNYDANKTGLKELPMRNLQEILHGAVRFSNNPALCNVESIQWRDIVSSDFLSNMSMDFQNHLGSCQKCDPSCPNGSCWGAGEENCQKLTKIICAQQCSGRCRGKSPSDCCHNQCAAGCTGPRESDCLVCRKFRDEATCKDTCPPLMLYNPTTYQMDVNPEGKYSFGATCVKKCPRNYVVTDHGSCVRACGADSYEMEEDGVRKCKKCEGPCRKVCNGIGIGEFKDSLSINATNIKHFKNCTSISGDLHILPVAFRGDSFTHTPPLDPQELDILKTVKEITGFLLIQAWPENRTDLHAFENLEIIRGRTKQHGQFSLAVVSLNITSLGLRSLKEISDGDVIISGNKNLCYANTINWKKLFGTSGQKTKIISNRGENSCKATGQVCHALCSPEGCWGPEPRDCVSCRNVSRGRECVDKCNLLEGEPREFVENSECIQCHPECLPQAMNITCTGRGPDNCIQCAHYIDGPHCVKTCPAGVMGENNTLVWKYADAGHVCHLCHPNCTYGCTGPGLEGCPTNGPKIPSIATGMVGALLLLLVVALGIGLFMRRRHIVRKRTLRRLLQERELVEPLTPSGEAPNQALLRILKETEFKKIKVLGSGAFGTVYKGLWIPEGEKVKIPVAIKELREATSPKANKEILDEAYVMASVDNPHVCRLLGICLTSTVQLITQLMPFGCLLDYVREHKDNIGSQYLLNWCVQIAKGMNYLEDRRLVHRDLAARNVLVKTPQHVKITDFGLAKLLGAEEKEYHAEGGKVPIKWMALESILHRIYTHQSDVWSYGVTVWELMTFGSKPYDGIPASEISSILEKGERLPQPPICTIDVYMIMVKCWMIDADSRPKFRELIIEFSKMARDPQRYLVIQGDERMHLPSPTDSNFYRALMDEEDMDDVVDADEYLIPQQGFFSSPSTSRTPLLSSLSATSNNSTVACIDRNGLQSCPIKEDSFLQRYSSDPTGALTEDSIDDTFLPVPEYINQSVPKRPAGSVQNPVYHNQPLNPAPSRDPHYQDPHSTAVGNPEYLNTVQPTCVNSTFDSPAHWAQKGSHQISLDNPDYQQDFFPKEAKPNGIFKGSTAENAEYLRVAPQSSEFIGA
The target in assay [8] is Follistatin-related protein 3 (Homo sapiens) (UniProt O95633). As to the kind of experiment: compounds binding follistatin-related protein 3 – biochemical, small-molecule microarray, 635 nm fluorescence, primary screen (AID 1105).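 Further: score merges emission near 667 nm and signal to noise per printed spot across three slides.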 Particulars: FSTL3 binding, higher = more signal.
Chain of Follistatin-related protein 3 (Homo sapiens) (O95633 whole entry, looked up): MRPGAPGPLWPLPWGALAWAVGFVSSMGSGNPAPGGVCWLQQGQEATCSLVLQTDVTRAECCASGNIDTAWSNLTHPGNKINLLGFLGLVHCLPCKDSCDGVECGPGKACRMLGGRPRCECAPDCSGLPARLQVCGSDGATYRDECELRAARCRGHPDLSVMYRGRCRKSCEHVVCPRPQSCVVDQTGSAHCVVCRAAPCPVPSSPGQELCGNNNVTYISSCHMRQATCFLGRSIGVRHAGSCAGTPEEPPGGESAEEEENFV
Assay [9] has as its target Dickkopf-related protein 1 (Homo sapiens) (UniProt O94907). As to the kind of experiment: small molecules binding DKK1 protein – biochemical, small-molecule microarray, 635 nm fluorescence scan, primary screen (AID 1106).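 Further: score merges emission near 667 nm with signal to noise over three replicate slides.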 Particulars: higher = more signal.
In assay [10] the test system is Inhibin beta A chain (activin A). In words: small molecules binding activin A – biochemical, small-molecule microarray, 635 nm fluorescence scan, primary screen (AID 1107).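 Further: mouse activin A protein probed at 4.33 µg/mL on printed slides; score merges bound-protein fluorescence near 667 nm with spot signal-to-noise.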 The settings on record: INHBA, higher = more signal.

Active and inactive are the calls of the source.

Chain of Fibroblast growth factor 10 (Homo sapiens) (O15520 whole entry, looked up): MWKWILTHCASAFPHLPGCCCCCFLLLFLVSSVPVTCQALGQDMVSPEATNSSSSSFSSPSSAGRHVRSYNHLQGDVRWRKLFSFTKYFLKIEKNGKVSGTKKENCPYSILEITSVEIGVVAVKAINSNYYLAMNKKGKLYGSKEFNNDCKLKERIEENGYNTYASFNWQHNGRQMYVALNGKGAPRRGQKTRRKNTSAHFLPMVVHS
Chain of Dickkopf-related protein 1 (Homo sapiens) (O94907 whole entry, looked up): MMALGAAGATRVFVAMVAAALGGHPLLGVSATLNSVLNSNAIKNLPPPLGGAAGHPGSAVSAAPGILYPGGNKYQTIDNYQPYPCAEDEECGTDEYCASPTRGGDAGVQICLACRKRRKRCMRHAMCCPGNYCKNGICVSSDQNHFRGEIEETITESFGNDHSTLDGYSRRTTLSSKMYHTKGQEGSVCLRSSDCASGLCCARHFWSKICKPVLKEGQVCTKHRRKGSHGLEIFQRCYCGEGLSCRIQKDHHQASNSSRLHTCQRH

As for `CCCC=C(CCC)[C@@H](NS(=O)(=O)c1ccc(Cl)cc1)c1ccccc1`, the composite z-score was 0.6 in assay [1]; 0.619 in [2]; 0.951 in assay [3]; -0.686 in assay [5]; -1.03 in assay [6]; -0.972 in assay [7]. For the same compound, the composite z-score in [8] was -1.29; in assay [9] it was -0.979; in assay [10], 0.351. Further, in [4], the z-score is -1.69 (inactive).
`COCCn1c(C(=O)N2CCCC2)cc2c1C[C@H]1CN(C(=O)c3ccccc3)[C@@](Cc3ccccc3)(C(=O)OC)[C@@H]21`: the composite z-score in assay [1] was 1.06; in assay [2], 0.592; in assay [3], 0.268; in assay [5], 1.15; in assay [6] it was 1.26; in assay [7], -0.273. The figures for the composite z-score in [8], in assay [9] and in assay [10] were 0.166, 0.257 and 0.693, respectively. Besides, in [4], the z-score is -1.09 (inactive).
In the case of `C=CCC(OC(C)=O)[C@@H]1[C@@H](N(Cc2ccc(-c3cccc(C(F)(F)F)c3)o2)C(=O)Cc2ccc(F)cc2)c2cc(OCCCO)ccc2N1C(=O)c1ccc2ccccc2n1` (stereo not given in full), the composite z-score in assay [1] was -0.106; in assay [2], 0.0195; in assay [3] it was 0.416; in assay [5] it was -0.218; in assay [6], -1.85; in assay [7], -0.35. Also, the composite z-score in assay [8] is -0.281; in assay [9], -0.0545; in [10] it was 1.58. Besides, the z-score in assay [4] was -0.362 (inactive).
For the compound `COC(=O)C1=CC(CCCO)=CC(C2CC2)N(Cc2cccc(OC(F)(F)F)c2)C=C1C(=O)OC` (stereo not given), the composite z-score in [1] is 1.19; in assay [2], 0.0765; in assay [3], 0.234; in assay [5], 0.107; in assay [6] it was -0.363; in [7] it was -0.659. The composite z-score in assay [8] is 0.315; in assay [9] it was -0.59; in assay [10], 0.674. Also, the z-score in assay [4] was 0.449 (inactive).
Consider `COC(=O)c1ccc([C@H](NC(=O)c2ccccc2)[C@]2(C)C[C@H]2C2CCCCC2)cc1`, for which the composite z-score was 0.135 in [1]; 0.343 in [2]; 1.24 in assay [3]; 0.225 in assay [5]; 0.0377 in [6]; -0.133 in assay [7]. The composite z-score in assay [8] is 0.4; in assay [9] it was -0.532; in assay [10], 0.795. Besides, in assay [4], the z-score was 0.736 (inactive).
For `C[C@H]1NC(=O)C([C@@H](C)OCc2ccccc2)NC(=O)[C@@]23C(=O)N[C@@H](Cc4ccccc4)C2[C@H](C)[C@@]2(C)O[C@H]2C3/C=C/C/C=C\CNC1=O` (stereo not given in full), the composite z-score in assay [1] was 0.0032; in [2], -0.333; in [3], -0.603; in [5] it was 0.699; in assay [6], -0.3; in [7] it was 0.281. Also, the composite z-score in [8] was 0.511; in assay [9], 0.722; in [10], 1.43. The z-score in [4] was 0.219 (inactive).
As for `CCOC(=O)C[C@H]1[C@H](OC(=O)c2ccc(C(=O)c3ccccc3)cc2)[C@@H](NC(=O)c2ccc3ccccc3c2)c2cc(OCCCO)ccc2N1C(=O)c1ccc2ccccc2n1`, the composite z-score in assay [1] was 0.608; in assay [2] it was 0.124; in [3], 0.0404; in [5], 0.388; in assay [6] it was 0.712; in assay [7], 0.598. Also, the composite z-score in [8] is 0.624; in [9], 0.713; in assay [10], 0.676. In addition, in assay [4], the z-score was -0.372 (inactive).
In the case of `CCOC(=O)C1=C[C@@H](C(C)(C)C)N(S(=O)(=O)c2ccc(C)cc2)[C@H]1c1ccccc1Cl`, the composite z-score in assay [1] was determined as 0.993; in assay [2], 1.18; in assay [3], 1.11; in [5], 0.915; in assay [6] it was 1.29; in assay [7] it was 0.292. The composite z-score was found to be 1.18 in assay [8], 0.0627 in assay [9] and 0.0829 in assay [10]. The z-score in assay [4] is -0.232 (inactive).
For `CCCCC(O)C1C=CC2C(=O)NC(=O)C2N1Nc1ccccn1` (stereo not given), the composite z-score in assay [1] was 1.1; in assay [2], 0.0006; in assay [3], -0.0537; in assay [5], -0.0249; in assay [6], 0.0652; in [7], 0.207. Further, the composite z-score in assay [8] was -0.404; in [9], 0.0816; in [10], 0.555. The z-score in assay [4] was 2.17 (inactive).
Take `COCCOC(=O)N1C(=O)[C@@]2(c3cc(C#CCCO)ccc31)[C@H](C(=O)N1CCN(c3ncccn3)CC1)[C@H]1C(=O)O[C@H](c3ccccc3)[C@H](c3ccccc3)N1[C@@H]2c1ccc(O)cc1`: the composite z-score in [1] is 1.3; in assay [2] it was -0.499; in assay [3] it was -0.345; in [5], 1.16; in [6], 1.01; in [7] it was 0.368. Besides, the composite z-score is 0.698 in assay [8], -0.0017 in assay [9] and -0.242 in assay [10]. For the same compound, in assay [4], the z-score is 0.894 (inactive).
For the compound `C=C(COC)/C(=C/C[C@@H](OC(C)=O)c1ccccc1OCCO)c1cc(C(=O)OC)ccc1OC`, the composite z-score in [1] is 1.01; in assay [2], -0.0445; in [3], 0.012; in assay [5], 1.23; in assay [6], -0.208; in [7], -0.676. Further, the results for the composite z-score in [8], in assay [9] and in [10] were -0.0333, -0.343 and 0.416, respectively. In [4], the z-score is 0.846 (inactive).
In the case of `COCCOC(=O)N1C(=O)[C@@]2(c3cc(C#Cc4ccc(OC)cc4)ccc31)[C@H](C(=O)N1CCCCCCC1)[C@H]1C(=O)O[C@H](c3ccccc3)[C@H](c3ccccc3)N1[C@@H]2c1ccccc1OCCO`, the composite z-score worked out at 1.55 in [1]; 2.5 in [2]; 1.57 in assay [3]; 0.766 in [5]; 1.32 in assay [6]; 1.07 in assay [7]. Further, the composite z-score in [8] is 1.56; in assay [9] it was 1.61; in assay [10], 1.66. Further, in assay [4], the z-score was 0.00537 (inactive).
Regarding `C=CCC(OC(C)=O)[C@@H]1[C@@H](N(Cc2cc3ccccc3o2)C(=O)Cc2ccc(OC)cc2)c2cc(OCCCO)ccc2N1C(=O)Cc1ccc(OC)cc1` (stereo not given in full), the composite z-score in assay [1] is -0.193; in assay [2] it was -0.0082; in [3], 0.246; in [5], 0.233; in assay [6] it was -0.238; in assay [7], 0.157. For the same compound, the results for the composite z-score in assay [8], in assay [9] and in assay [10] were -0.0138, 0.214 and 1.3, respectively. Moreover, the z-score in assay [4] is -0.782 (inactive).

For the origin of these results see PubChem BioAssay.
